SW480 rereplic: DNA re-replication induction in SW480 cells; SW480 DNA re-replication, Hoechst DNA content imaging, 48 h; Potency, µM (doses to about 46.1 µM), most hits filed as activators; 340,000 compounds, 1.8% hits; note: nearly all actives have a fitted effect of over 55% in size
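Compounds, transferred as 23 nL by pin tool, were incubated with cells for 48 hr; DNA content per nucleus was then quantified by Hoechst staining and fluorescence plate imaging.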
KB-3-1 tox: KB-3-1 parental cell cytotoxicity; KB-3-1 viability, CellTiter-Glo ATP luminescence, 72 h; Potency, µM (top dose mostly 46.1 µM), hits mostly cytotoxic; 400,000 compounds, 1.4% hits; AID 1347075; note: nearly all actives have a fitted effect of over 60% in size
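Cells are dispensed, compounds pinned in, plates held at 37 °C for 72 h, then CellTiter-Glo is added and luminescence read after 10 minutes. Cell line: parental KB-3-1 in phenol-red-free DMEM, 10% FBS.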
RORg inh: blocks mouse ROR gamma transcriptional activity; Potency, µM (series often up to 53.6 µM), hits mostly inhibitors; P51450; Drosophila S2 Gal4-RORgamma UAS-luciferase reporter, 20 h; 310,000 compounds, 5.4% hits; note: nearly all actives have a fitted effect of over 60% in size
Target sequence (P51450 whole entry, looked up, the tested form may be a part): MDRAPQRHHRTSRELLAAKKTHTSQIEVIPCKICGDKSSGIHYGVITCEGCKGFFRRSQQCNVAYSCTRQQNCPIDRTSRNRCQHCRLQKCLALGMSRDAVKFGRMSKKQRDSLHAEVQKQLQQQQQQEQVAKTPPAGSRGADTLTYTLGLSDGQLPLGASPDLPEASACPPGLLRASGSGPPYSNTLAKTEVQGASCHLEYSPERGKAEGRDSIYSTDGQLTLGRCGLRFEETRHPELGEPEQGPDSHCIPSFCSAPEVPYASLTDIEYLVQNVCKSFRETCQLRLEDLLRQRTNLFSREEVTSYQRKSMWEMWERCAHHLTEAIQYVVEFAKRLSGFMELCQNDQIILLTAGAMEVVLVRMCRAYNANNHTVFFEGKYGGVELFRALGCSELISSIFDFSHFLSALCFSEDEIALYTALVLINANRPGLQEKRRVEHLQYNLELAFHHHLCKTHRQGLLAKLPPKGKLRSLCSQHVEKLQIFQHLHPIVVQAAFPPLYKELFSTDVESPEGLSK
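Using a luciferase readout, inhibitors were identified by reduced reporter activity in Drosophila cells coexpressing a copper-inducible Gal4–ROR gamma fusion and UAS-driven Photinus luciferase, incubated 20 hr after 700 uM copper sulfate.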
MCF10A rereplic: inducers of DNA re-replication in MCF 10A breast cells | MCF 10A DNA re-replication, Hoechst nuclear intensity, 48 h | 350,000 compounds, 2.9% hits | Potency, µM (series often up to 46.1 µM), hits mostly activators | AID 624296; note: nearly all actives have a fitted effect of over 50% in size
KB-V1 MDR tox: kills drug-selected multidrug resistant KB-V1 cells. KB-V1 MDR cells viability, CellTiter-Glo, 72 h. Potency, µM (titrated, usually from 46.1 µM), hits mostly cytotoxic. 400,000 compounds, 3.4% hits. AID 1347076; note: nearly all actives have a fitted effect of over 60% in size
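In this primary screen, KB-V1 cells overexpressing P-gp are incubated with library compounds (lowest to highest concentration) for 72 h at 37 degrees C before a luminescent ATP viability read.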
VP16 counter: inhibits Gal4-VP16 luciferase reporter, ROR gamma counter-screen | Drosophila S2 Gal4-VP16 UAS-luciferase, luminescence, 20 h | 310,000 compounds, 3.5% hits | Potency, µM (highest dose often 53.6 µM), most hits filed as inhibitors;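 note: Gal4-VP16 expression switched on by copper sulfate through the metallothionein promoter; nearly all actives have a fitted effect of over 50% in size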
Hits are given with their value; - = inactive; ? = inconclusive; . = no result shown; [ ] = remark or other dose. This is a sample that favours compounds with a hit; in the whole collection about 10% have one here. Calls come from the whole dose curve; as a rule, active = well fitted curve in the direction sought with a large enough effect; inconclusive = small, poorly fitted or top-dose-only effect, or another doubt; inactive = no such curve, though single readings can be large; an effect the other way counts as inactive or inconclusive.

SMILES	SW480 rereplic	KB-3-1 tox	RORg inh	MCF10A rereplic	KB-V1 MDR tox	VP16 counter
COc1ccc(C2NCCc3c2[nH]c2ccccc32)cc1COc1ccc(F)cc1 (stereo unspecified)	?	?	10µM	18µM	?	8.9µM
Cc1ccc(-n2c(NN)nc3ccccc3c2=O)c(C)c1	-	-	?	-	-	20µM
Cc1cccc(/C(N)=N/OC(=O)c2ccc(Cl)cc2Cl)c1	-	-	2µM	?	-	20µM
CCCn1c(=N)c(C(=O)NCC2CCCO2)cc2c(=O)n3cc(C)ccc3nc21 (stereo unspecified)	.	-	.	.	-	.
C=CCN1C(=O)c2ccccc2C1(O)Cc1ccccc1 (stereo unspecified)	-	-	-	-	-	-
COc1ccc(CCNC(=S)Nc2cc(C)cc(C)c2)cc1	-	-	7.1µM	-	18µM	13µM
N=C1C(c2nc3ccccc3[nH]2)=C(O)CN1c1ccccc1	?	23.1µM	14.1µM	?	?	?
CC(C)CNC(=O)c1coc(=O)c(Br)c1	?	6.3µM	-	21µM	?	-
CC(C)CC(N)c1csc(NC(=O)c2cc(C(C)(C)C)nn2Cc2ccccc2)n1 (stereo unspecified)	.	?	.	.	18µM	.
CN(C)C(=S)NC(=S)Nc1ccc2ccccc2c1	-	?	.	?	18µM	.
CCOc1ccc(CCNc2cc(C)nc3ncnn23)cc1OCC	-	-	?	-	-	-
Cc1ccc(-c2[nH]ncc2/C=N/n2c(COc3ccccc3C)nc3ccccc3c2=O)cc1	?	?	?	5.8µM	?	?
Cn1c(SCC(=O)c2ccc3c(c2)Cc2ccccc2-3)nnc1-c1cccc(N)c1	-	-	-	-	16µM	?
CCN(CC)CCNc1nc2cc(OC)c(OC)cc2c2nc(-c3ccccc3)nn12	-	16µM	-	-	9.2µM	-
CC(=O)c1c(C)[nH]c(C(=O)OCc2cccc(C)c2)c1C	-	?	?	-	?	-
CCOc1ccc2nc(SC3CC(=O)N(c4cccc(OC)c4)C3=O)sc2c1 (stereo unspecified)	.	-	14µM	?	-	4µM
CCCNCC(O)Cn1c2ccccc2n2c(=O)cc(C)c(C#N)c12 (stereo unspecified)	-	-	0.708µM	-	?	-
c1ccc(C2C3=C(CCCC3)Nc3ncnn32)cc1 (stereo unspecified)	-	-	-	-	-	-
COc1ccc(C2=CC(c3ccc(F)cc3)n3ncc(C(=O)Nc4ccc(C)cc4)c3N2)cc1 (stereo unspecified)	.	?	.	.	-	.
COc1ccc(-c2nc(=S)[nH][nH]2)cc1OC	-	-	-	-	-	-
CC[C@H](C)[C@H]1O[C@]2(CC[C@@H]1C)C[C@@H]1C[C@@H](CC=C(C)[C@@H](O[C@H]3C[C@H](OC)[C@@H](O[C@H]4C[C@H](OC)[C@@H](O)[C@H](C)O4)[C@H](C)O3)[C@@H](C)C=CC=C3CO[C@@H]4[C@H](O)C(C)=C[C@@H](C(=O)O1)[C@]34O)O2	-	7.31µM	.	?	23.1µM	.
C/C(=C\C(=O)OCCCCCCCCC(=O)O)C[C@@H]1OCC(C[C@H]2O[C@H]2[C@@H](C)[C@H](C)O)[C@@H](O)[C@H]1O (stereo partly specified)	.	.	-	.	.	-
CN(C)CCC(=O)C(Cc1ccccc1)c1ccccc1 (stereo unspecified)	?	-	.	4.1µM	?	.
c1ccc2c(c1)CCN(c1nc(CN3CCOCC3)nc3sc4c(c13)CCCC4)C2	-	?	11.2µM	?	?	?
O=C(N/N=C/c1cccc([N+](=O)[O-])c1)c1cc(-c2ccccc2)nc2ccccc12	-	-	-	-	-	-
SMILES	SW480 rereplic	KB-3-1 tox	RORg inh	MCF10A rereplic	KB-V1 MDR tox	VP16 counter
CCOC(=O)N1CCN(Cc2nc3cc(NC(=O)CC)ccc3n2C)CC1	-	-	-	-	-	-
O=C(CC1(O)C(=O)Nc2cc(Cl)cc(Cl)c21)c1ccccc1O (stereo unspecified)	?	-	?	15µM	-	?
Cc1occc1-c1n[nH]c(=S)n1C	-	-	?	-	-	-
Cc1ccc(C(=O)NC(=S)NCC2CCCO2)cc1[N+](=O)[O-] (stereo unspecified)	-	-	7.1µM	-	-	?
Cc1noc(C)c1-c1ccc2ncnc(NCc3cccc(C(F)(F)F)c3)c2c1	.	.	-	.	.	13µM
Cc1cccc2nc(CSc3nc4cc([N+](=O)[O-])ccc4s3)cn12	-	-	20µM	-	-	?
O=C(OCCN1C(=O)c2cccc3c(N4CCOCC4)ccc(c23)C1=O)c1ccccc1Cl	?	?	?	-	-	?
COc1ccc(-c2cc(=Nc3c(C)n(C)n(-c4ccccc4)c3=O)c3ccccc3o2)cc1	-	-	-	-	?	-
COc1ccc(NC(=O)N2c3ccccc3CC2C)cc1OC (stereo unspecified)	-	-	-	-	?	-
COc1cccc(CN(C)CC(O)COc2cc(Cl)ccc2Cl)c1 (stereo unspecified)	-	-	-	-	-	-
CC(=O)c1cccc(-c2ccnc3c2CC(C(=O)NCC2CCOCC2)O3)c1 (stereo unspecified)	.	4.6µM	.	.	-	.
Cc1ccc2c(c1Br)C(O)(CC(=O)c1ccc(F)cc1)C(=O)N2 (stereo unspecified)	.	-	.	.	-	.
CCOc1cc(/C=N\NC(N)=O)cc(Br)c1OC(C)C	?	7.3µM	-	?	12µM	?
COc1ccccc1OC(C)C(=O)N1CCC(c2nc3ccccc3s2)CC1 (stereo unspecified)	.	15µM	.	.	?	.
Cc1ccc(S(=O)(=O)C2(C(=O)N3CCN(c4cc(C)ccc4C)CC3)CC2)cc1	-	-	-	-	-	-
COc1cc(CNc2ccc(O)cc2)cc(Br)c1OCc1ccccc1F	?	-	-	?	-	?
Cc1nn(Cc2ccc(F)cc2)c2sc(C(=O)Nc3nccs3)cc12	-	-	11.2µM	?	-	?
COc1ccc(OC)c(NC(=S)NCc2ccco2)c1	-[9.22 µM]	-	.	-	-	.
COC(=O)c1ccc(-c2ccc(F)cc2)nc1C	29µM	-	-	-	-	-
O=C(NNC(=S)Nc1ccccc1)c1cc(Br)ccc1Cl	-	-	0.79µM	?	-	-
CCOC(=O)C1(CCc2ccccc2)CCN(Cc2ccc(O)cc2)CC1	-[1.84 µM]	-	-	-	-	-
CCOC(=O)C(CC)Sc1nnc2n1C(C)(C)Cc1ccccc1-2 (stereo unspecified)	-	-	-	-	16.4µM	-
Cc1cc(C(=S)N2CCOCC2)c(C)n1-c1ccc(Cl)cc1	-	-	-	?	?	-
CC1CCCCC1NC(=O)COC(=O)c1c2c(nc3ccccc13)/C(=C/c1ccco1)CC2 (stereo unspecified)	14.6µM	-	-	16.4µM	-	-
Cn1c(-c2ccc3ccccc3n2)nc2cnccc21	-	-	?	-	10.3µM	?
Cc1cccc(Cn2c(=O)n(-c3ccccc3C)c(=O)c3c2c2cc(C)ccc2n3C)c1	.	-	.	.	-	.
